Data on 24 targets can be found in the supplement of paper PMC10849652.

Common to all, as to test: log2 fold change, soluble protein after heating vs DMSO (PISA); higher = thermal stabilisation; K562 lysate, 10 uM; active = over 0.2 and 3.5 SD of the protein, either way, in both replicates (recomputed)
Compound in experiment [1]: C1=CC=C(C=C1)[C@H](COC2=CC3=C(C=C2)NC(=O)N3)NC(=O)C4=CC=CN(C4=O)CC5=CC(=C(C=C5)F)F
The gist of the method: (§1)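 Values give the log-two fold change in thermal stability against solvent controls, from duplicates. Crude K562 extract at 1 mg/mL protein, made by dounce homogenisation in PBS pH 7.4 with 1 mM MgCl2, was treated with 10 μM compound for 30 min. After 3 min heating across 48°C-58°C, aliquots were pooled, adjusted to 0.5% NP-40 at 4°C and centrifuged at 21,000xg for 90 min. The supernatant was measured by TMTpro 16plex LC-MS/MS with channel sums equalised.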

Compound in experiment [2]: CC1=C(SC2=C1C(=N[C@H](C3=NN=C(N32)C)CC(=O)N)C4=CC=C(C=C4)Cl)C
The gist of the method: as §1

Compound in experiment [3]: CC1=C2C(=CC=C1)N=C(N(C2=O)C3=CC=CC=C3C)CN4C=NC5=C(N=CN=C54)N
The gist of the method: as §1

Compound in experiment [4]: Cc1sc2c(c1C)C(c1ccc(Cl)cc1)=N[C@@H](CC(=O)OC(C)(C)C)c1nnc(C)n1-2
The gist of the method:
as §1

Compound in experiment [5]: c1ccc([C@@H]2C[C@H]2NC2CCNCC2)cc1
The gist of the method: as §1

Targets with a hit are over-represented here; the source holds about 8,800 in all. About 0.5% of all pairs of compound and target were hits. Unmarked numbers belong to inactive results.

Chain of UniProt Q14687 (Q14687 whole entry, looked up): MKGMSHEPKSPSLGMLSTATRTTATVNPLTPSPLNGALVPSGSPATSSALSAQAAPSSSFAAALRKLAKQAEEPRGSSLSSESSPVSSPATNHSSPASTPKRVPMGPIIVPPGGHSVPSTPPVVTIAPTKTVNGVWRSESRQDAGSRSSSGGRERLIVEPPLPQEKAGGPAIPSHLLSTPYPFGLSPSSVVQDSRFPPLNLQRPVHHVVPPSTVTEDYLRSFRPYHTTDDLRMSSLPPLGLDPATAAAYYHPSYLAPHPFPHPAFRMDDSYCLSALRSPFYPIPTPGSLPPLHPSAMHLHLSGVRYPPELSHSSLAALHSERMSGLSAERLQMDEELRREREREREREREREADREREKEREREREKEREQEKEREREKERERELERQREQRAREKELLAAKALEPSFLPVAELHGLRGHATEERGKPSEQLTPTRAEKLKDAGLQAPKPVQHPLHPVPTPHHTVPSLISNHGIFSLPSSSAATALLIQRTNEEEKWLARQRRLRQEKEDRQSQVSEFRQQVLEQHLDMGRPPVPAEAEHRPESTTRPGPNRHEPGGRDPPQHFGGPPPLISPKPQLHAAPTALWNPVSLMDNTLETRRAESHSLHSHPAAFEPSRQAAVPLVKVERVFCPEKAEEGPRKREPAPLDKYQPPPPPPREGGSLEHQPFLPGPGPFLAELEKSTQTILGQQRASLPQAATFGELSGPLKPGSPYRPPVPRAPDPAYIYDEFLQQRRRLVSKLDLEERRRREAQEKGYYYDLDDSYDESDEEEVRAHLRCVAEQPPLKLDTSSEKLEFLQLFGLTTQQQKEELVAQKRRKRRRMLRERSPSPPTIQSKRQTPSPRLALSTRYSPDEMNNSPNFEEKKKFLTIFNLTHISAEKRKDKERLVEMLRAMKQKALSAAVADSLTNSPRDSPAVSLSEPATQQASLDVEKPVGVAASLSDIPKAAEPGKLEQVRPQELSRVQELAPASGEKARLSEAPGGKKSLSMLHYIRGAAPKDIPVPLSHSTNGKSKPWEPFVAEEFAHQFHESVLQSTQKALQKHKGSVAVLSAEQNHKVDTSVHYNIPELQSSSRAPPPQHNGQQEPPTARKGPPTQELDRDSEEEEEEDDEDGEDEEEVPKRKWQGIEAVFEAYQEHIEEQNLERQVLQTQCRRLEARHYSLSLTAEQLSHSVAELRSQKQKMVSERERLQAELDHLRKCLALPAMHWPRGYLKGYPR
Chain of UniProt Q8NEC7 (Q8NEC7 whole entry, looked up): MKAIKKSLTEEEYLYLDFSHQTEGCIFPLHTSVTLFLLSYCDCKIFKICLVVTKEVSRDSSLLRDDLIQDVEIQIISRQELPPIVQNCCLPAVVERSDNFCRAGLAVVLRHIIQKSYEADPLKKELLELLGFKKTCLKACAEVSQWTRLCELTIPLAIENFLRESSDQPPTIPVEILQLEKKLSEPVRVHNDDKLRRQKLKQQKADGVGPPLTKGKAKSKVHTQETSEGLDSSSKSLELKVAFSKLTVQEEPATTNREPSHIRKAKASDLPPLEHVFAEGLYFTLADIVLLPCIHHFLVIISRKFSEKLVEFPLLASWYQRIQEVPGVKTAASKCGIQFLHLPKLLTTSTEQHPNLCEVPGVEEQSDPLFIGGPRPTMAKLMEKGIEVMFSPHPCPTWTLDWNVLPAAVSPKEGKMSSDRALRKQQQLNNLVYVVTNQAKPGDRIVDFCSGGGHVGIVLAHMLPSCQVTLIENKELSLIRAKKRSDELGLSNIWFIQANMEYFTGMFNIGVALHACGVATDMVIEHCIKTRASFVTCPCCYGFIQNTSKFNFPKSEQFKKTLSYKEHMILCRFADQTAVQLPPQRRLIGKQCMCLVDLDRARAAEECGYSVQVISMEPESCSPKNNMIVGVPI
Chain of UniProt P50053 (P50053 whole entry, looked up): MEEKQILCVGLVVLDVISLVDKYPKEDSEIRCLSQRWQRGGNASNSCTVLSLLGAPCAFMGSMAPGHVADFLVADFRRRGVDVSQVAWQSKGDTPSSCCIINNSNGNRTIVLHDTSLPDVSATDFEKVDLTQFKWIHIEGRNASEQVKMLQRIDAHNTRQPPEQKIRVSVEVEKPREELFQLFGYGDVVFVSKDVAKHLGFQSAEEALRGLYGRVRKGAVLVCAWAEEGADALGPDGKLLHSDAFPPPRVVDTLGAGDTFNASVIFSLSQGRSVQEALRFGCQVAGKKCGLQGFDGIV
Chain of UniProt Q9Y223 (Q9Y223 whole entry, looked up): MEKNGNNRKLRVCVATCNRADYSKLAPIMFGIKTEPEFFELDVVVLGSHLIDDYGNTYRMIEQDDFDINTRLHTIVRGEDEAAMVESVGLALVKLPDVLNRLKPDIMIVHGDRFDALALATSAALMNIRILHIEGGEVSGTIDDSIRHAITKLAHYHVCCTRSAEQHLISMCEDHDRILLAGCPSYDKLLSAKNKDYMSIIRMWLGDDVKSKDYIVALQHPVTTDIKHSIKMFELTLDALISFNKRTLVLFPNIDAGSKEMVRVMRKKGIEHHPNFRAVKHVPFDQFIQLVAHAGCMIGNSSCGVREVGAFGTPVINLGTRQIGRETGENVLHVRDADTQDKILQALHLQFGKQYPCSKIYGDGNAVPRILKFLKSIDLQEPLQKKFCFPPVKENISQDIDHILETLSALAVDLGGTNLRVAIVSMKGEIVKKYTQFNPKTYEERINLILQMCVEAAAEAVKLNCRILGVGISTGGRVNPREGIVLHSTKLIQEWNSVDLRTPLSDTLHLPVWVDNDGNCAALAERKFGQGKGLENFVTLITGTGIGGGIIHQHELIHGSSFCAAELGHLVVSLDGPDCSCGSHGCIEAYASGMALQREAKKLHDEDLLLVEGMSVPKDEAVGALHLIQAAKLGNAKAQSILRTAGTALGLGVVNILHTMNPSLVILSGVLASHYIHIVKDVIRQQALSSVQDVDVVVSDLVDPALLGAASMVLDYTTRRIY
Chain of UniProt Q6DN03 (Q6DN03 whole entry, looked up): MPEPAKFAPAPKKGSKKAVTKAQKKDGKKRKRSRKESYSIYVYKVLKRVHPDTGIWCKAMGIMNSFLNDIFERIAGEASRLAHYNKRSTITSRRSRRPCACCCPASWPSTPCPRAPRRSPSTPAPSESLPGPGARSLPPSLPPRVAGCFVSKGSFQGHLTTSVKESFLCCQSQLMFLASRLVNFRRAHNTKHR
Chain of UniProt P09211 (P09211 whole entry, looked up): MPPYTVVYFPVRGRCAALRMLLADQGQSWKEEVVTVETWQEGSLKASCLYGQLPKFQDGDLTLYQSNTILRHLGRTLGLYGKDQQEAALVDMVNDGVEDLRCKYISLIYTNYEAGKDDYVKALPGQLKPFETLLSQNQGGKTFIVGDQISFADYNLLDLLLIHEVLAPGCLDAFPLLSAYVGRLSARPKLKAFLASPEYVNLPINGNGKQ
Chain of UniProt P62873 (P62873 whole entry, looked up): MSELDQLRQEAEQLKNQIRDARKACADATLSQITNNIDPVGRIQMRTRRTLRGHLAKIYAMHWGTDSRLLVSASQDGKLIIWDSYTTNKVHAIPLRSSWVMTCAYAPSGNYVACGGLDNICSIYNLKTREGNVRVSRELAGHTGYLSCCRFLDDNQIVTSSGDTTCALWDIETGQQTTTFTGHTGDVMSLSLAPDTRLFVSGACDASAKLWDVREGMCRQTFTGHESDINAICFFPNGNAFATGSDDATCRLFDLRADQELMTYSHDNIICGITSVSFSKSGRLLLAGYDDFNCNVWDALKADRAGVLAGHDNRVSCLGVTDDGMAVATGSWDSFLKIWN
Chain of UniProt P35914 (P35914 whole entry, looked up): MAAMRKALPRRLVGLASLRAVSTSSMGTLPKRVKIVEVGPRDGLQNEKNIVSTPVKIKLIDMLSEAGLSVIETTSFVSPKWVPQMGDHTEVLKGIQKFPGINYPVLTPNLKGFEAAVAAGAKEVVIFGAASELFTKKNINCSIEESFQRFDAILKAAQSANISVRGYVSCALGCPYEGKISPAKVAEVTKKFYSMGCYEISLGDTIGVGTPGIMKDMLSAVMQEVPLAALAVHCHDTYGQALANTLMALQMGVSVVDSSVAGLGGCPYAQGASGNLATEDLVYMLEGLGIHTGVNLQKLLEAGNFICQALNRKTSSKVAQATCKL
Chain of UniProt Q9P2X3 (Q9P2X3 whole entry, looked up): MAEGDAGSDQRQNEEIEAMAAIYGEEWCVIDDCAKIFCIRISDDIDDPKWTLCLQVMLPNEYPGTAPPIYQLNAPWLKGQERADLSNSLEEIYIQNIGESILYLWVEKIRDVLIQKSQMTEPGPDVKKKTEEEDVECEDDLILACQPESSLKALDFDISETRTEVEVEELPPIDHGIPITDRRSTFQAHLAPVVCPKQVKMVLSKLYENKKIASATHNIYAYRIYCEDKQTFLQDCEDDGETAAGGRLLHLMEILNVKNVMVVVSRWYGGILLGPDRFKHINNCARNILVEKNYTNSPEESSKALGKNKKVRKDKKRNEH
Chain of UniProt P49915 (P49915 whole entry, looked up): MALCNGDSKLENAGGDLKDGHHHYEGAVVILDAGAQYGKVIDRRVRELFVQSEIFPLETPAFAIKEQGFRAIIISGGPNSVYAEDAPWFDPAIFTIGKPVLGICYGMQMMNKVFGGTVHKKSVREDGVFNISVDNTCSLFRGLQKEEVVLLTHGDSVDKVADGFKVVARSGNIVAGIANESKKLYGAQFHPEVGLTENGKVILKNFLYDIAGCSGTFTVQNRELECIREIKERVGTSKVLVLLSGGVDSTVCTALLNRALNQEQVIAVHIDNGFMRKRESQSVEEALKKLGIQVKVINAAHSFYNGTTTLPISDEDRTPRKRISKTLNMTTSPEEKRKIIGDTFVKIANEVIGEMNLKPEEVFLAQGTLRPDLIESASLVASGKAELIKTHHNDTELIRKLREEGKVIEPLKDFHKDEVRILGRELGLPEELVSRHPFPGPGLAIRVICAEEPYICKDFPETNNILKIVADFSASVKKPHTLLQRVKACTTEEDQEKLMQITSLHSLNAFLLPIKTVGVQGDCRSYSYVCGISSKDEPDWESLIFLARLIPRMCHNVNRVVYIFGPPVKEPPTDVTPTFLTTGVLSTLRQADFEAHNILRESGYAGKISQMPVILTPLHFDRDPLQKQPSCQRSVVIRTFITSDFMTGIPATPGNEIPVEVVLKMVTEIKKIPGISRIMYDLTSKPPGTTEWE

With GON4L (UniProt Q3T8J9), the log2 fold change in experiment [1] was 0.027; in experiment [2], 0; in experiment [3] it was 0.008; in experiment [4], 0.003; in experiment [5] it was 0.466 (active).

In the case of GTF3C5 isoform 3 (UniProt Q9Y5Q8), the log2 fold change is -0.024 in experiment [1]; 0.001 in experiment [2]; 0.019 in experiment [3]; 0.056 in experiment [4]; 0.016 in experiment [5].

Turning to GSTCD (UniProt Q8NEC7), the log2 fold change in experiment [1] is -0.048; in experiment [2] it was -0.048; in experiment [3], -0.076; in experiment [4], -0.055; in experiment [5] it was 0.007.

HDAC10 (UniProt Q969S8): the log2 fold change in experiment [1] is -0.076; in experiment [2], 0.115; in experiment [3] it was 0.21; in experiment [4] it was 0.197; in experiment [5], -0.055.

GTF2H1 (UniProt P32780): the log2 fold change in experiment [1] was 0.006; in experiment [2], -0.035; in experiment [3] it was 0.089; in experiment [4], 0.025; in experiment [5] it was 0.006.

For GNE isoform 2 (UniProt Q9Y223), the log2 fold change in experiment [1] was -0.072; in experiment [2], 0.006; in experiment [3], 0.023; in experiment [4], 0.007; in experiment [5], 0.06.

For the target HNRNPL (UniProt P14866), the log2 fold change was -0.01 in experiment [1]; -0.024 in experiment [2]; 0.04 in experiment [3]; 0.039 in experiment [4]; 0.071 in experiment [5].

On to INTS14 (UniProt Q96SY0), for which the log2 fold change is 0.067 in experiment [1]; 0.034 in experiment [2]; -0.038 in experiment [3]; 0.007 in experiment [4]; 0.009 in experiment [5].

As to GSTP1 (UniProt P09211), the log2 fold change in experiment [1] is -0.018; in experiment [2] it was 0.004; in experiment [3], -0.003; in experiment [4] it was -0.017; in experiment [5], 0.035.

Consider IMPDH2 (UniProt H0Y4R1), for which the log2 fold change in experiment [1] was -0.048; in experiment [2], 0; in experiment [3], -0.077; in experiment [4], -0.018; in experiment [5], -0.203.

Regarding HIST2H2BC (UniProt Q6DN03), the log2 fold change was -0.03 in experiment [1]; 0.065 in experiment [2]; 0.014 in experiment [3]; 0.003 in experiment [4]; 0.165 in experiment [5].

As for HDAC2 (UniProt Q92769), the log2 fold change is 0.004 in experiment [1]; 0.002 in experiment [2]; -0.017 in experiment [3]; 0.02 in experiment [4]; -0.004 in experiment [5].

As for GNB1 (UniProt P62873), the log2 fold change in experiment [1] was 0.042; in experiment [2], -0.051; in experiment [3], -0.038; in experiment [4] it was 0.069; in experiment [5], -0.329.

In the case of IMPACT (UniProt Q9P2X3), the log2 fold change is 0.093 in experiment [1]; -0.07 in experiment [2]; -0.18 in experiment [3]; -0.067 in experiment [4]; -0.13 in experiment [5].

On to HMGCL (UniProt P35914), for which the log2 fold change in experiment [1] was 0.057; in experiment [2], -0.017; in experiment [3], 0.058; in experiment [4], 0.046; in experiment [5] it was 0.006.

With GSE1 (UniProt Q14687), the log2 fold change was -0.031 in experiment [1]; 0.005 in experiment [2]; -0.002 in experiment [3]; -0.015 in experiment [4]; 0.184 in experiment [5].

Turning to HTT (UniProt P42858), the log2 fold change in experiment [1] is 0.039; in experiment [2], -0.088; in experiment [3] it was 0.064; in experiment [4] it was 0.066; in experiment [5] it was -0.054.

GMPS (UniProt P49915): the log2 fold change in experiment [1] was -0.014; in experiment [2], -0.001; in experiment [3] it was 0.02; in experiment [4], 0.019; in experiment [5], 0.088.

Take HAUS7 isoform 2 (UniProt Q99871): the log2 fold change in experiment [1] is 0.163; in experiment [2] it was 0.036; in experiment [3], 0.019; in experiment [4], 0.069; in experiment [5], 0.032.

Regarding HS1BP3 (UniProt Q53T59), the log2 fold change was 0.018 in experiment [1]; -0.03 in experiment [2]; -0.073 in experiment [3]; 0.004 in experiment [4]; -0.053 in experiment [5].

With GPX4 (UniProt P36969), the log2 fold change in experiment [1] is 0.018; in experiment [2] it was -0.01; in experiment [3], 0.036; in experiment [4], -0.03; in experiment [5], 0.048.

Take GYPA (UniProt P02724): the log2 fold change is 0.071 in experiment [1]; -0.055 in experiment [2]; -0.002 in experiment [3]; 0.138 in experiment [4]; 0.236 in experiment [5].

Regarding KDM1A (UniProt O60341), the log2 fold change was 0.007 in experiment [1]; -0.004 in experiment [2]; 0.018 in experiment [3]; 0.009 in experiment [4]; 0.817 (active) in experiment [5].

Consider KHK isoform 2 (UniProt P50053), for which the log2 fold change in experiment [1] was -0.01; in experiment [2], 0.034; in experiment [3], -0.003; in experiment [4], -0.137; in experiment [5], 0.142.
